JMJD2A Tudor: qHTS Assay for Inhibitors of JMJD2A-Tudor Domain; Potency, µM (highest dose often 114 µM), usual class: inhibitors; Lysine-specific demethylase 4A (Homo sapiens), O75164; hit rate 4.4% among 390,000; AlphaScreen JMJD2A-Tudor / H3K4me3 peptide binding; further: nearly all actives have a fitted effect of over 50% in size
HP1b binding inh: HTS for Inhibitors of HP1-beta Chromodomain Interactions with Methylated Histone Tails. Chromobox protein homolog 1 (Homo sapiens), P83916. AlphaScreen HP1-beta / biotin-H3K9me3 peptide binding. Potency, µM (highest dose often 114 µM), actives largely listed as inhibitors. hit rate 0.56% among 390,000. AID 540317, 2011; further: nearly all actives have a fitted effect of over 70% in size
Target sequence (P83916 whole entry, looked up): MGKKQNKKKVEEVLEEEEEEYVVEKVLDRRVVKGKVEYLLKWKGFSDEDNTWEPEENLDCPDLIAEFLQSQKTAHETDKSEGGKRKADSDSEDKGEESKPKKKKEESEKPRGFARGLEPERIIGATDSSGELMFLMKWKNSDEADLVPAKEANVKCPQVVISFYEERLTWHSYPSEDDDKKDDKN
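Compound inhibition of the preformed complex between 50 nM HP1-beta and 50 nM biotinylated H3K9me3 peptide was read by AlphaScreen. Buffer was PBS pH 7.4 with 0.01% Tween-20. Incubations ran 30 min at room temperature, with 10 ug/mL donor/acceptor beads.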
BAZ2B inh: qHTS Assay for Inhibitors of BAZ2B; hit rate 4.4% among 360,000; AID 504333, 2011; Potency, µM (doses to about 114 µM), actives largely listed as inhibitors; AlphaScreen BAZ2B-H3K14Ac peptide displacement; further: nearly all actives have a fitted effect of over 60% in size
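Multi-concentration screen (max 110 uM) measuring displacement of acetylated histone H3 peptide from BAZ2B by AlphaScreen, using 50 nM protein, 50 nM peptide and 10 ug/mL streptavidin donor plus Ni-chelate acceptor beads.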
G9a block: qHTS Assay for Inhibitors of Histone Lysine Methyltransferase G9a | Histone-lysine N-methyltransferase EHMT2 (Homo sapiens), Q96KQ7 | G9a H3K9 monomethylation, AlphaScreen, 2 h | Potency, µM (doses to about 102 µM), most hits filed as inhibitors | hit rate 8.8% among 350,000; further: nearly all actives have a fitted effect of over 75% in size
Target sequence (Q96KQ7 913-1193 limits assumed): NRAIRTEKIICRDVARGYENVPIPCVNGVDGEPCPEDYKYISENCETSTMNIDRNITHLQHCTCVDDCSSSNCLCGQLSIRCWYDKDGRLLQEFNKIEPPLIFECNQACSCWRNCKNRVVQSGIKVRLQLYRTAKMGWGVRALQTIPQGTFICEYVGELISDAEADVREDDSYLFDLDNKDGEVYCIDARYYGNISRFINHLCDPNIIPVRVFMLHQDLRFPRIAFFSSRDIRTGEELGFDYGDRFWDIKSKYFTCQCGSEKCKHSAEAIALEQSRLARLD
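Step 1: enzyme (final 20 nM) with compound, 15 min RT. Step 2: substrate peptide 500 nM and SAM 20 uM, 2 h RT. Step 3: anti-H3K9me1 antibody and AlphaScreen beads, 10 min, then plate read.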
PLK1 PBD inh: qHTS for Inhibitors of PLK1-PDB (polo-like kinase 1 - polo-box domain): Primary Screen; hit rate 2.8% among 360,000; Plk1 PBD binding of FITC phosphopeptide, fluorescence polarization; Potency, µM, usual class: inhibitors; further: series mostly up to about 57 µM; nearly all actives have a fitted effect of over 65% in size
Sfp PPTase inh: qHTS Assay for Inhibitors of Bacillus subtilis Sfp phosphopantetheinyl transferase (PPTase). 4'-phosphopantetheinyl transferase ffp (Bacillus subtilis), Q9F4F7. Potency, µM, actives largely listed as inhibitors. Biochemical Sfp PPTase activity, qHTS. AID 1490, 2009. hit rate 3.5% among 310,000;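 further: the enzyme is Sfp with the accession as filed and its product quenches rhodamine fluorescence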
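With Hepes-Na pH 7.6 buffer containing 10 mM MgCl2, Sfp (15 nM) modified BHQ-2-YbbR (12.5 uM) using rhodamine-CoA (5 uM). Two reads 30 minutes apart at 525/598 nm yielded each well's rate.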
Of the large screens only hits and unclear results are named; the others gave an inactive call. Rows were chosen to be rich in hits. Some 12% of all compounds tested hit in one or more screens of this group. The call rests on the fitted dose curve; in most records, active means well fitted curve in the direction sought with a large enough effect; inconclusive means small, poorly fitted or top-dose-only effect, or another doubt; inactive means no such curve, though single readings can be large; an effect the other way counts as inactive or inconclusive.

O=C(O)C1CCCN1S(=O)(=O)c1cccc(S(=O)(=O)N2CCCC2C(=O)O)c1 (stereo unspecified)	G9a block 3.2µM
COc1ccc(C2Nc3ccccc3C(=O)N2Cc2ccccc2)cc1COc1cccc(C(F)(F)F)c1 (stereo unspecified)	none (no result: HP1b binding inh, BAZ2B inh, G9a block, PLK1 PBD inh, Sfp PPTase inh)
Clc1ccccc1OCCCCn1ccnc1	none
CCCCN(CC)CCCNC(=O)Nc1sc2nc3n(c(=O)c2c1C)CCC(C)CC3 (stereo unspecified)	none (no result: PLK1 PBD inh, Sfp PPTase inh)
CC(=O)c1ccc(N2CCN(C(=O)CCC(=O)c3cccs3)CC2)cc1	none
CC(=O)Nc1ccc2nc3c(=O)[nH]c(=O)[nH]c3nc2c1	BAZ2B inh inconclusive, G9a block inconclusive (no result: PLK1 PBD inh, Sfp PPTase inh)
Cc1ccc(-c2n[nH]c(=S)c3ccccc23)cc1	G9a block 31.6µM, PLK1 PBD inh inconclusive
CC1Cc2c([nH]c3ccccc23)C2c3ccccc3CN12 (stereo unspecified)	JMJD2A Tudor inconclusive, G9a block 25µM
C#Cc1nc(Nc2cccc(Cl)c2)nc(NC2CCCC2)n1	none (no result: HP1b binding inh, BAZ2B inh, G9a block, PLK1 PBD inh, Sfp PPTase inh)
Cc1ccc(C)c(SCC(=O)Nc2cc(S(=O)(=O)N3CCOCC3)ccc2C)c1	G9a block 14.1µM, PLK1 PBD inh inconclusive (no result: Sfp PPTase inh)
CN1CCC(=NNc2ncnc3sc4c(c23)CCCC4)CC1	JMJD2A Tudor inconclusive, BAZ2B inh inconclusive, Sfp PPTase inh 10µM
Cc1nnc(SCC(=O)N/N=C/c2ccc(-c3ccc(C)c(Cl)c3)o2)s1	HP1b binding inh inconclusive, G9a block 11.2µM
CN(c1ccccc1)S(=O)(=O)c1cccc(C(=O)Nc2ccc(N3CCOCC3)cc2)c1	JMJD2A Tudor inconclusive, BAZ2B inh inconclusive, G9a block 56µM (no result: Sfp PPTase inh)
CCn1c(Cc2c(C)[nH]c3ccccc23)n[nH]c1=S	JMJD2A Tudor 4µM, G9a block 1.8µM
O=C(NC(=S)Nn1cnnc1)c1ccccc1Cl	BAZ2B inh inconclusive, G9a block 14µM, PLK1 PBD inh inconclusive, Sfp PPTase inh 40µM
COc1ccc(OC)c(-c2csc(NC(=O)CSc3ccccc3)n2)c1	BAZ2B inh inconclusive
CSc1nnc2n(-c3cccc(C)c3)c(=O)c3c4c(sc3n12)CCCC4	none (no result: PLK1 PBD inh, Sfp PPTase inh)
O=C(COC(=O)c1ccccc1OC(F)F)Nc1ccc2[nH]c(=O)[nH]c2c1	G9a block 40µM (no result: Sfp PPTase inh)
COc1cccc(NC(=O)C(=O)N/N=C(\C)CC(=O)Nc2ccc(NC(C)=O)cc2)c1	G9a block 70.8µM
CC(C)(C)NC(=O)C(c1ccncc1)N(C(=O)Cn1nnc(-c2ccc(F)cc2)n1)c1ccccc1 (stereo unspecified)	JMJD2A Tudor inconclusive, BAZ2B inh inconclusive, G9a block 22µM, PLK1 PBD inh 27µM, Sfp PPTase inh 20µM
Cn1c(N=Nc2ccccc2)nc2ccccc21	JMJD2A Tudor inconclusive, HP1b binding inh inconclusive, BAZ2B inh 50µM, G9a block inconclusive, Sfp PPTase inh inconclusive
Cn1c(C(=O)NCCCN2CCN(c3ccccc3F)CC2)cc2c(=O)n(C)c3ccccc3c21	JMJD2A Tudor inconclusive, G9a block 50µM
COCCn1c(SCC(=O)Nc2c(C)n(C)n(-c3ccccc3)c2=O)nnc1-c1ccncc1	none (no result: Sfp PPTase inh)
CC(NC(=O)CN1CCN(c2ccccc2F)CC1)c1ccccc1 (stereo unspecified)	none
CCc1ccc(NC(=O)c2cnn3c(C)cc(C)nc23)cc1	none (no result: HP1b binding inh, BAZ2B inh, G9a block, PLK1 PBD inh, Sfp PPTase inh)

From PubChem BioAssay
